Experimental data: the supplement of paper PMC8728848
About 410 targets per protein were measured; listed, in parts, are those with the strongest signals and a random draw of the rest.

Legend:
Assay in all cases: glycan array binding signal (z-score within array); higher = stronger binding
Details in all cases: glycan notation: IUPAC condensed, linker removed
[1] = biological target: Fuc(a1-2)Gal(b1-3)GlcNAc(b1-3)[Neu5Ac(a2-6)Gal(b1-4)GlcNAc(b1-6)]Gal(b1-4)Glc
How it was run: (§1)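 Negative Z-scores can be read as non-binding. The Z-score is calculated within each array and then averaged across arrays of one protein sequence at different concentrations or buffers and across linkers. Arrays, 3228 in all, were curated from the Consortium for Functional Glycomics database and kept only where the protein sequence was available.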

[2] = biological target: Fuc(a1-3)[Gal(b1-4)]GlcNAc(b1-6)GalNAc
How it was run: as §1

Gal(a1-2)Gal = biological target: Gal(a1-2)Gal
How it was run: as §1

[3] = biological target: Gal(a1-3)Gal(b1-3)GlcNAc(b1-6)GalNAc
How it was run: as §1

[4] = biological target: Gal(a1-3)Gal(b1-3)[Fuc(a1-4)]GlcNAc(b1-2)Man(a1-3)[Gal(a1-3)Gal(b1-3)[Fuc(a1-4)]GlcNAc(b1-2)Man(a1-6)]Man(b1-4)GlcNAc(b1-4)GlcNAc
How it was run: as §1

[5] = biological target: Gal(a1-3)[Gal(a1-4)]Gal(b1-4)GlcNAc
How it was run: as §1

Gal(a1-4)Gal(b1-4)Glc = biological target: Gal(a1-4)Gal(b1-4)Glc
How it was run: as §1

[6] = biological target: Gal(b1-3)GlcNAc(b1-2)Man(a1-3)[GlcNAc(b1-4)][Gal(b1-3)GlcNAc(b1-2)Man(a1-6)]Man(b1-4)GlcNAc(b1-4)GlcNAc
How it was run: as §1

Gal(b1-3)GlcNAc6S = biological target: Gal(b1-3)GlcNAc6S
How it was run: as §1

[7] = biological target: Gal(b1-4)GlcNAc(b1-3)Gal(b1-4)GlcNAc(b1-2)[Gal(b1-4)GlcNAc(b1-3)Gal(b1-4)GlcNAc(b1-6)]Man(a1-6)[Gal(b1-4)GlcNAc(b1-3)Gal(b1-4)GlcNAc(b1-2)Man(a1-3)]Man(b1-4)GlcNAc(b1-4)[Fuc(a1-6)]GlcNAc
How it was run: as §1

[8] = biological target: Gal(b1-4)GlcNAc(b1-3)Gal(b1-4)GlcNAc(b1-3)Gal(b1-4)GlcNAc(b1-2)[Gal(b1-4)GlcNAc(b1-3)Gal(b1-4)GlcNAc(b1-3)Gal(b1-4)GlcNAc(b1-6)]Man(a1-6)[Gal(b1-4)GlcNAc(b1-3)Gal(b1-4)GlcNAc(b1-3)Gal(b1-4)GlcNAc(b1-2)Man(a1-3)]Man(b1-4)GlcNAc(b1-4)[Fuc(a1-6)]GlcNAc
How it was run: as §1

[9] = biological target: Gal(b1-4)GlcNAc(b1-3)Gal(b1-4)GlcNAc(b1-3)Gal(b1-4)GlcNAc(b1-3)Gal(b1-4)GlcNAc(b1-3)Gal(b1-4)GlcNAc(b1-2)Man(a1-3)[Gal(b1-4)GlcNAc(b1-3)Gal(b1-4)GlcNAc(b1-3)Gal(b1-4)GlcNAc(b1-3)Gal(b1-4)GlcNAc(b1-3)Gal(b1-4)GlcNAc(b1-2)Man(a1-6)]Man(b1-4)GlcNAc(b1-4)GlcNAc
How it was run: as §1

[10] = biological target: Gal(b1-4)GlcNAc(b1-3)Gal(b1-4)GlcNAc(b1-3)Gal(b1-4)GlcNAc(b1-3)Gal(b1-4)GlcNAc(b1-3)Gal(b1-4)GlcNAc(b1-2)Man(a1-3)[Gal(b1-4)GlcNAc(b1-3)Gal(b1-4)GlcNAc(b1-3)Gal(b1-4)GlcNAc(b1-3)Gal(b1-4)GlcNAc(b1-3)Gal(b1-4)GlcNAc(b1-2)Man(a1-6)]Man(b1-4)GlcNAc(b1-4)[Fuc(a1-6)]GlcNAc
How it was run: as §1

[11] = biological target: Gal(b1-4)GlcNAc(b1-3)Gal(b1-4)GlcNAc(b1-3)Gal(b1-4)GlcNAc(b1-3)Gal(b1-4)GlcNAc(b1-3)Gal(b1-4)GlcNAc(b1-3)Gal(b1-4)GlcNAc(b1-2)Man(a1-3)[Gal(b1-4)GlcNAc(b1-3)Gal(b1-4)GlcNAc(b1-3)Gal(b1-4)GlcNAc(b1-3)Gal(b1-4)GlcNAc(b1-3)Gal(b1-4)GlcNAc(b1-3)Gal(b1-4)GlcNAc(b1-2)Man(a1-6)]Man(b1-4)GlcNAc(b1-4)GlcNAc
How it was run: as §1

[12] = biological target: Gal(b1-4)GlcNAc(b1-3)[Gal(b1-4)GlcNAc(b1-6)]Gal(b1-4)GlcNAc
How it was run: as §1

Gal(b1-4)GlcNAc6P = biological target: Gal(b1-4)GlcNAc6P
How it was run: as §1

Gal6P(b1-4)GlcNAc = biological target: Gal6P(b1-4)GlcNAc
How it was run: as §1

GalNAc(a1-3)Gal = biological target: GalNAc(a1-3)Gal
How it was run: as §1

GalNAc(b1-3)GlcNAc = biological target: GalNAc(b1-3)GlcNAc
How it was run: as §1

GalNAc6S(b1-4)GlcNAc = biological target: GalNAc6S(b1-4)GlcNAc
How it was run: as §1

GlcA(b1-6)Gal = biological target: GlcA(b1-6)Gal
How it was run: as §1

[13] = biological target: GlcNAc(a1-4)Gal(b1-4)GlcNAc(b1-3)Gal(b1-4)Glc
How it was run: as §1

[14] = biological target: GlcNAc(b1-2)Man(a1-3)[GlcNAc(b1-4)][GlcNAc(b1-2)Man(a1-6)]Man(b1-4)GlcNAc(b1-4)[Fuc(a1-6)]GlcNAc
How it was run: as §1

GlcNAc(b1-3)Gal = biological target: GlcNAc(b1-3)Gal
How it was run: as §1

[15] = biological target: GlcNAc(b1-3)Gal(b1-4)GlcNAc(b1-3)Gal(b1-4)GlcNAc(b1-3)Gal(b1-4)GlcNAc(b1-3)Gal(b1-4)GlcNAc(b1-2)Man(a1-3)[GlcNAc(b1-3)Gal(b1-4)GlcNAc(b1-3)Gal(b1-4)GlcNAc(b1-3)Gal(b1-4)GlcNAc(b1-3)Gal(b1-4)GlcNAc(b1-2)Man(a1-6)]Man(b1-4)GlcNAc(b1-4)[Fuc(a1-6)]GlcNAc
How it was run: as §1

[16] = biological target: GlcNAc(b1-3)Gal(b1-4)GlcNAc(b1-3)GalNAc
How it was run: as §1

[17] = biological target: Man(a1-3)[Man(a1-6)]Man(a1-6)[Man(a1-3)]Man(b1-4)GlcNAc(b1-4)GlcNAc
How it was run: as §1

[18] = biological target: Neu5Ac(a2-3)Gal(b1-3)GlcNAc(b1-3)GalNAc
How it was run: as §1

[19] = biological target: Neu5Ac(a2-3)Gal(b1-3)[Fuc(a1-4)]GlcNAc(b1-3)Gal(b1-4)[Fuc(a1-3)]GlcNAc
How it was run: as §1

[20] = biological target: Neu5Ac(a2-3)Gal(b1-3)]Neu5Ac(a2-3)Gal(b1-4)]GlcNAc
How it was run: as §1

[21] = biological target: Neu5Ac(a2-3)Gal(b1-4)GlcNAc(b1-2)[Neu5Ac(a2-3)Gal(b1-4)GlcNAc(b1-4)]Man(a1-3)[GlcNAc(b1-4)][Neu5Ac(a2-3)Gal(b1-4)GlcNAc(b1-2)[Neu5Ac(a2-3)Gal(b1-4)GlcNAc(b1-6)]Man(a1-6)]Man(b1-4)GlcNAc(b1-4)GlcNAc
How it was run: as §1

[22] = biological target: Neu5Ac(a2-3)Gal(b1-4)[Fuc(a1-3)]GlcNAc(b1-6)[Gal(b1-3)]GalNAc
How it was run: as §1

[23] = biological target: Neu5Ac(a2-3)[GalNAc(b1-4)]Gal(b1-4)GlcNAc(b1-3)GalNAc
How it was run: as §1

[24] = biological target: Neu5Ac(a2-6)Gal(b1-4)GlcNAc(b1-2)Man(a1-3)Man(b1-4)GlcNAc(b1-4)GlcNAc
How it was run: as §1

[25] = biological target: Neu5Ac(a2-6)Gal(b1-4)GlcNAc(b1-3)[Neu5Ac(a2-6)Gal(b1-4)GlcNAc(b1-6)]GalNAc
How it was run: as §1

[26] = biological target: Neu5Ac(a2-8)Neu5Gc(a2-3)Gal(b1-4)GlcNAc
How it was run: as §1

[27] = biological target: Neu5Ac9Ac(a2-3)Gal(b1-4)GlcNAc
How it was run: as §1

B1: PX9961J-bvu-499-24-499 (Bacteroides vulgatus) (protein)
chain: LNTDPSTAVPSDDAIKNIDDAQVALNGIYRLASAHSYYGDNYLYYADCRGEDVQARINKGAGRRVSPYYFFDVTADDNFNITLVWNQPYKVIHQANSLIEKLDAGNAGNARPEEVARIKSEALAMRGLALFDLTRLFGMPYTLDNGASLGVPIEIQTTLEDHAPERNTVAQCYEQVLKDLNDALGGLTKEKHDAYMNYWSVKALLSRVYLYMNDNENALKCAEEVINDNGGIYRLFTHDEYPSVWGKDFNSESLFEFYFTMSEPSGGSGGEGAPMVYADNVKDWNNLILTKAYLDLLNEDPEDVRHVFPHLPENAVADTLPVAAKGQPKYLIKYPGKSGSVTDAVSTVNPQDNDLCILRLSEVYLNAAEAAFKIGNTEKALTYLNAIVTRANPAKSVTSADLSLERILKERRKELVGEGHAFFDYMRNGKSVDRSGGWHLTMPEDARVIAPSDPRVALPIPQTEIDANPNIVQNPR
[1]
  glycan array binding signal (z-score): -0.281
[2]
  glycan array binding signal (z-score): -0.674
Gal(a1-2)Gal
  glycan array binding signal (z-score): -0.036
[3]
  glycan array binding signal (z-score): 1.19
[4]
  glycan array binding signal (z-score): 2.95
[5]
  glycan array binding signal (z-score): 3.12
Gal(a1-4)Gal(b1-4)Glc
  glycan array binding signal (z-score): -0.223
[6]
  glycan array binding signal (z-score): 2.45
Gal(b1-3)GlcNAc6S
  glycan array binding signal (z-score): -0.142
[7]
  glycan array binding signal (z-score): 3.83
[8]
  glycan array binding signal (z-score): 0.849
[9]
  glycan array binding signal (z-score): 4.09
[10]
  glycan array binding signal (z-score): 2.67
[11]
  glycan array binding signal (z-score): 0.326
[12]
  glycan array binding signal (z-score): -0.048
Gal(b1-4)GlcNAc6P
  glycan array binding signal (z-score): 0.028
Gal6P(b1-4)GlcNAc
  glycan array binding signal (z-score): -0.613
GalNAc(a1-3)Gal
  glycan array binding signal (z-score): 2.34
GalNAc(b1-3)GlcNAc
  glycan array binding signal (z-score): 0.212
GalNAc6S(b1-4)GlcNAc
  glycan array binding signal (z-score): 2.75
GlcA(b1-6)Gal
  glycan array binding signal (z-score): 0.034
[13]
  glycan array binding signal (z-score): 0.01
[14]
  glycan array binding signal (z-score): -0.709
GlcNAc(b1-3)Gal
  glycan array binding signal (z-score): -0.109
[15]
  glycan array binding signal (z-score): 2.84
[16]
  glycan array binding signal (z-score): 0.1
[17]
  glycan array binding signal (z-score): -0.181
[18]
  glycan array binding signal (z-score): 0.006
[19]
  glycan array binding signal (z-score): -0.506
[20]
  glycan array binding signal (z-score): 0.358
[21]
  glycan array binding signal (z-score): -0.208
[22]
  glycan array binding signal (z-score): -0.279
[23]
  glycan array binding signal (z-score): -0.342
[24]
  glycan array binding signal (z-score): 0.368
[25]
  glycan array binding signal (z-score): -0.732
[26]
  glycan array binding signal (z-score): 19
[27]
  glycan array binding signal (z-score): -0.319
